This is a sample that favours compounds with a hit; in the whole collection about 4% have one here.
HIF-2a inh: HIF-2a inhibition. 786-0 RCC cells HIF-2a reporter, luciferase luminescence, overnight. AID 624352. inhibition, % at 18.8 µM. 0.72% of 360,000 active;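 active means inhibition of the luminescence signal of 40% or more relative to plate controls, in a single-dose primary screen at 18.75 µM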
TWEAK Fn14 block: TWEAK-Fn14 signaling inhibition; AID 1159606; inhibition, % at 10 µM; 2% of 360,000 active; TWEAK-stimulated Fn14 reporter cells, luciferase luminescence, 8 h; in the data active means inhibition above about 50%
Peg3 promoter: reduces Peg3 promoter-driven luciferase expression in HeLa; inhibition, % at 20 µM; HeLa PEG-Prom luciferase reporter, luminescence, overnight; AID 588405; 1.7% of 360,000 active;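 active means inhibition of at least 50% at 20 µM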
CF NFkB inh: blocks PAF-induced NF-kB reporter in cystic fibrosis cells | KKLEB NF-kB-GFP reporter, GFP fluorescence overnight | inhibition, % at 5 µM | 0.86% of 360,000 active;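 active means at least 50% inhibition at 5 µM, scaled per plate between neutral and stimulator controls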;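 further: PAF is a Pseudomonas aeruginosa culture filtrate used as stimulus; plate controls were PAF-stimulated DMSO wells for no effect and unstimulated DMSO wells for full effect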
KKLEB tox: CF airway cell cytotoxicity counter-screen. KKLEB CF airway cells viability, ATPlite luminescence, overnight; hits give low values; cells stimulated with P. aeruginosa culture filtrate. activity change (cytotoxicity), % at 5 µM. 0.36% of 360,000 active. AID 602141;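 active means corrected activity change at or below -50% at 5 µM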
TROY NFkB inh: TROY signaling inhibition. Q293 LMP1-TROYcd NF-kB luciferase reporter, 4 h. 0.98% of 360,000 active. inhibition, % at 10 µM;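 active means compounds whose plate-normalised and pattern-corrected inhibition of the luciferase reporter signal at the single screening dose is 50% or more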
* = called active by the depositor; x = not tested or not shown.

SMILES	HIF-2a inh	TWEAK Fn14 block	Peg3 promoter	CF NFkB inh	KKLEB tox	TROY NFkB inh
CCOC(=O)/C(=C\c1ccc(OC(F)F)cc1)C1=Nn2c(nnc2-c2ccc(Cl)cc2)SC1	97*	105*	103*	88*	-90*	90*
Cc1nc(NC(=O)CN2CCN(c3cccc(Cl)c3)CC2)sc1C(=O)N(C)C	26	17	15	0	8	7
CCCCCOc1ccc(CSC(=N)N)cc1[N+](=O)[O-]	-121	-3	107*	-4	10	-38
Cc1ccc(NC(=S)NNC(=S)Nc2ccc(C)cc2C)cc1	-60	-9	-11	57*	2	-22
COc1ccc(OC)c(S(=O)(=O)Nc2ccc3c(c2)OCCO3)c1	35	84*	19	2	-8	76*
CC1(C(=O)NCc2ccc3c(c2)OCO3)CCN1C(=O)C1(c2ccc(Cl)cc2)CC1 (stereo not drawn)	15	5	4	-14	14	7
CCN1CCCC1CNC(=O)c1ccc2c(c1)NC(=O)/C(=C\c1ccc(OC)c(OC)c1)S2 (stereo not drawn)	21	-59	40	-8	5	3
COc1ccc(C2C(C(=O)c3ccccc3)=C(C)Nc3nc4ccccc4n32)c(OC)c1 (stereo not drawn)	-3	76*	8	5	-6	53*
c1ccc(CNc2nc(-c3cccnc3)nc3ccccc23)cc1	1	-7	19	-19	-2	6
c1ccc2oc(-c3csc(NCC4CCCO4)n3)cc2c1 (stereo not drawn)	-295	80*	-279	-8	-1	-10
CCCCCn1c(N)c(-c2nc3ccccc3o2)c2c([N+](=O)[O-])nn(CC)c(=O)c21	-1	-72	10	13	-4	-6
Cc1ccc(C)c(NC(=O)c2ccc(S(=O)(=O)N(C)CC3CCCO3)cc2)c1 (stereo not drawn)	10	-11	3	32	-10	4
Cc1ccc(C(=O)O/N=C(\N)c2ccccn2)c(Cl)c1	73*	105*	103*	-13	-72*	86*
Cc1cc(C)n(CC(O)Cn2c3ccc(Cl)cc3c3cc(Cl)ccc32)c(=O)n1 (stereo not drawn)	-19	19	4	12	-16	38
Cc1ccc(-n2nnnc2SCC(=O)NC2CCS(=O)(=O)C2)c(C)c1 (stereo not drawn)	5	-13	8	26	-8	-2
O=C1c2cccc3c([N+](=O)[O-])ccc(c23)C(=O)N1O	-1	-19	21	-21	13	12
c1ccc(-c2noc(-c3ccno3)n2)nc1	-68	0	-37	-6	26	-36
CC1=NNC(=O)/C1=C\c1cn(-c2ccccc2)nc1-c1cccs1	94*	109*	115*	112*	-25	88*
O=C(CSc1ccc(Cl)cc1)NC1CCCc2ccccc21 (stereo not drawn)	19	-5	31	-5	-2	74*
N#Cc1ccccc1S(=O)(=O)N1CCN(CC(O)CN2CCOCC2)CC1 (stereo not drawn)	-5	-2	17	16	-9	-8
Cc1ccc(Cc2c(C3CCCCC3)nc3c4ccccc4ccn23)cc1	-65	60*	-138	8	-8	69*
CCOC(=O)/C(C#N)=C/c1cc(C)n(-c2ccccc2)c1C	-80	84*	-229	2	2	89*
O=C(O)c1cc(N/N=C/c2cccc3ccccc23)ccc1Cl	-185	101*	-276	-17	0	-19
O=C(/C=C/c1ccccc1)NNC(=O)c1cccc(Cl)c1	-4	6	-14	-18	-3	-25
C=CCn1c(-c2ccc(OC)cc2)csc1=Nc1c(C)n(C)n(-c2ccccc2)c1=O	15	10	15	-10	7	11
SMILES	HIF-2a inh	TWEAK Fn14 block	Peg3 promoter	CF NFkB inh	KKLEB tox	TROY NFkB inh
Cc1ccc2nc(NC(=O)c3cccs3)sc2c1	-82	78*	-47	1	-15	23
CCCCCCn1c2c(c(=N)c3c1CCC3)CCC2	-4	28	40	32	-44	59*
Oc1ccc2ccccc2c1C=NNc1ccccn1	-160	16	-79	77*	-81*	-44
COc1ccc(/C=C2\Oc3ccccc3C2=O)cc1	-39	65*	-51	-25	-22	26
O=C(O)COc1ccc(NC(=O)c2ccc3c(c2)C(=O)N(CC2CCCO2)C3=O)cc1 (stereo not drawn)	5	6	6	-5	2	-13
O=C(COC(=O)c1ccc(O)cc1)NCCC1=CCCCC1	4	0	0	-9	0	10
C[C@@H](NC(=O)c1nc[nH]c1C(=O)N[C@@H](CCCCNC(=O)OC(C)(C)C)C(=O)OC(C)(C)C)c1ccccc1	29	5	21	9	-8	15
COc1ccc(CC(C(=O)Nc2cccc(F)c2)c2nn[nH]n2)c(OC)c1 (stereo not drawn)	6	51*	3	-3	4	65*
O=C(Nc1ccccc1NC(=O)c1c(F)c(F)c(F)c(F)c1F)c1c(F)c(F)c(F)c(F)c1F	14	-9	68*	10	-4	9
OCC[C@@H]1C[C@H](O)[C@@H](O)[C@@]2(OCc3ccc(CO)cc32)O1	8	-2	5	-2	0	6
CC1(C)C=Cc2c(c3c(c4c(=O)c(-c5ccc(O)cc5)coc24)OC(C)(C)CC3)O1	-27	17	63*	35	-21	-1
O=C(NCCc1ccc(F)cc1)c1ccc(Cl)c(S(=O)(=O)N2CCOCC2)c1	-19	25	-12	-5	11	5
Cc1ccccc1-c1nc(C(=O)NCC2CCCO2)cc2c1[nH]c1ccccc12 (stereo not drawn)	4	54*	46	19	0	-3
CC(C)(C)c1cc(=O)[nH]c(SCc2ccccc2Cl)n1	14	-5	7	-3	9	54*
Cc1ccc(NC(=O)c2cc(C(C)(C)C)nn2Cc2ccccc2)cc1	-42	-32	3	-10	-4	8
COc1cccc(-c2cc(C(=O)Nc3cccc(O)c3)no2)c1	-121	66*	-218	-26	-38	44
CC1(c2ccccc2)C(C#N)C(=O)NC(=O)C1C#N (stereo not drawn)	11	-6	2	-48	0	2
CCCn1c(SCC(=O)NC2CCCCC2)nnc1-c1ccco1	-2	8	12	7	4	6
C=C1CCC2C(C)(C(=O)O)CCCC2(C)C1CCC(CO)CCO (stereo not drawn)	-1	5	107*	-8	16	13

Screens: PubChem BioAssay, Sanford-Burnham Center for Chemical Genomics
